The values that follow come from ChEMBL document CHEMBL4513216, “Probing the Open Global Health Chemical Diversity Library for Multistage-Active Starting Points for Next-Generation Antimalarials” (ACS Infect Dis, 2020).

Screen size: about 69,000 compounds; about 8,600 (12%) showed an effect of 50% or more. What follows is part of a selection rich in strong results, with near analogues and random picks from the rest.

The subject of this assay is Plasmodium berghei. As to the kind of experiment: Screen against P. berghei liver stage (PbLuc), transformed with Luciferase, at 10uM. In kind it is functional, HepG2. The conditions noted are these: tested at 10 uM.
For the molecule `Cc1ccc(-c2noc(CN3CCc4cncnc4C3)n2)cc1`, the INHIBITION is 38.6%.

Consider `COc1ccc(-c2cnc(N(C)C)nc2C2CNCCO2)cc1` (stereo not drawn), for which the INHIBITION is on record as 21.7%.

Turning to `O=C1CN(C(=O)CCn2c(C(F)(F)F)cc3cccnc32)CCN1`, the INHIBITION amounted to 25.6%.

`CC(C)NC(=O)N1CCC2(CCC(=O)N2CCN2CCCC2)CC1`: the INHIBITION is 5.04%.

Consider `COc1cc(C(F)(F)F)sc1C(=O)O`, for which the INHIBITION is reported as 20.8%.

In the case of `CS(=O)(=O)N1CCC(CNc2c(Cl)cccc2C#N)CC1`, the INHIBITION was determined as 19.7%.

Consider `NS(=O)(=O)c1cc(C(=O)N2CCCC(n3ccnc3)C2)cs1` (stereo not drawn), for which the INHIBITION was 29.4%.

As for `CCCC(=O)N(Cc1ccncc1)C(C)CC` (stereo not drawn), the INHIBITION is listed as 49%.

As to `C(=C\c1ccc(CN2CCCC2)cn1)/c1ccccc1`, the INHIBITION is on record as 84.2%.

Consider `CC(C)=CCN1CCOC(Cn2cccn2)C1` (stereo not drawn), for which the INHIBITION was found to be 19.5%.

Consider `FC(F)(F)c1cccc(-c2c[nH]c(C3CCCN3)n2)c1` (stereo not drawn), for which the INHIBITION is listed as -14.8%.

On to `CC(=O)N(C)CC(=O)Nc1cnc(-n2ccnc2)nc1`, for which the INHIBITION is given as 41.2%.

With `O=c1[nH][nH]cc1-c1ccnc(NCCCN2CCOCC2)n1`, the INHIBITION is listed as 39.7%.

With `Cc1nnc(NCCn2nc(C)c(Cl)c2C)o1`, the INHIBITION is 26.8%.

`Cc1cc(NC(=O)CN2CCN(c3nc(C)cs3)C(C)C2)on1` (stereo not drawn): the INHIBITION is listed as -1.12%.

Turning to `COC(=O)CC(c1cccnc1)c1oc(C)cc(=O)c1O` (stereo not drawn), the INHIBITION is listed as -14.8%.

Turning to `COc1cnc(CSc2nnc(C)s2)cc1OCC(N)=O`, the INHIBITION worked out at 34.2%.

On to `CS(=O)(=O)N1CCOCC2(CCN(Cc3ccc[nH]3)CC2)C1`, for which the INHIBITION came to 57.1%.

With `CCOC1CCC2(CCN(C(=O)c3c[nH]cn3)CC2)c2ccccc21` (stereo not drawn), the INHIBITION stood at 51.4%.

For the molecule `CNC(=O)C1CN(C)CCN1c1nc(C)cc(C)n1` (stereo not drawn), the INHIBITION stood at -5.8%.

For `CCN(CC)C(=O)c1ccc(Cl)c(NC(=O)c2cnc(C)cn2)c1`, the INHIBITION is 51.2%.

Consider `Cc1nc(C(=O)N2CCCC(c3nc(C(C)C)cs3)C2)c[nH]1` (stereo not drawn), for which the INHIBITION worked out at 8.12%.

For `COCC1CN(C(=O)COc2ccccc2)Cc2ncn(C)c21` (stereo not drawn), the INHIBITION is 51.2%.

For the molecule `Cn1ncc2c(=O)[nH]c(CN3CCCC3c3cccc(F)c3)nc21` (stereo not drawn), the INHIBITION is reported as -29.9%.

Regarding `Cc1cnn(CC2CCCN2C(=O)CCc2c(C)noc2C)c1` (stereo not drawn), the INHIBITION amounted to 17.3%.

In the case of `CCc1c(C(=O)N2CCC(CC(N)=O)CC2)cnn1C(C)(C)C`, the INHIBITION stood at 47.1%.

In the case of `CCC(=O)Nc1ccc(C(C)Nc2nc3c(cnn3C)c(=O)[nH]2)cc1` (stereo not drawn), the INHIBITION came to 28.7%.

Regarding `CCc1cc(N(C)Cc2[nH]nc3c2CCC3)nc(N2CCOCC2)n1`, the INHIBITION stood at 51.1%.

Take `CC(C)CC(CO)NC(=O)NCc1csc(N(C)C)n1` (stereo not drawn): the INHIBITION came to -5.1%.

Take `O=C(Cn1cc(-c2ccccc2)ncc1=O)Nc1nc(C2CC2)n[nH]1`: the INHIBITION came to 33.7%.

For the molecule `COc1ccc(Cl)cc1CCNC(=O)NCc1ccncc1`, the INHIBITION was -23.5%.

Turning to `NC(=O)CCC1CCCN(c2ccc3c(Cl)ccnc3c2F)C1` (stereo not drawn), the INHIBITION was 38%.

With `COCC(=O)N1CC[C@]2(O)CCN(C(=O)CCc3ccsc3)C[C@@H]2C1`, the INHIBITION amounted to 26.9%.

As to `CCc1nc(CN2CCCN(Cc3nnc(C4CC4)o3)CC2)no1`, the INHIBITION worked out at 37.9%.

As for `Cc1[nH]c2cc(C3CCN(C(=O)c4ccccn4)CC3)nn2c(=O)c1C`, the INHIBITION was 29.55%.

As for `Cn1cc(CN2CC[C@@H]3[C@@H]2CCN3C(=O)c2cccc(F)c2)cn1`, the INHIBITION is on record as 10.1%.

Turning to `CCCc1n[nH]c(=O)n1Cc1ccc(OC)cc1`, the INHIBITION is recorded as -32.6%.

Turning to `O=C(c1ccc(-c2ccccc2)[nH]c1=O)N1CCN(C2CC2)CC1`, the INHIBITION is given as 32.8%.

As to `Cc1cc(CN(C)CC2(O)CCCN(CCC3CCCCC3)C2=O)no1` (stereo not drawn), the INHIBITION is 32.3%.

With `COc1ccccc1-c1cc(C(=O)N2CCCC2)c2cnn(C)c2n1`, the INHIBITION was 44.1%.

For the molecule `Cc1cc(NC(=O)N(C)CCN2CCN(c3ccccc3)CC2)on1`, the INHIBITION came out at 35.5%.

On to `CC1c2ncc(Cn3cccn3)n2CCN1Cc1cccnc1` (stereo not drawn), for which the INHIBITION is given as -9.26%.

Take `CNc1cccc(C2CCCN(C(=O)Cc3ccccc3)C2)n1` (stereo not drawn): the INHIBITION stood at 81.2%.

For `CCc1nc(C2CCCN2C(=O)c2nccnc2N)no1` (stereo not drawn), the INHIBITION is listed as -3.18%.

`CCCOc1cccc(-c2nc3c([nH]2)CCNC3)c1`: the INHIBITION amounted to 13.7%.

Consider `COc1cccc(CC(C)NC(=O)NC(C)C)c1` (stereo not drawn), for which the INHIBITION is 30.3%.

Take `Cc1cc(C(=O)N(CC(F)(F)F)C2CCOCC2)c(C)o1`: the INHIBITION is 15%.

Take `O=C1COC2(CCN(CC3CC3)CC2)CN1c1ccccc1`: the INHIBITION is listed as 36.8%.

As to `CC(c1c(F)cccc1F)N1CCN(Cc2nccn2C)CC1` (stereo not drawn), the INHIBITION came out at 19.2%.

`NC(=O)CN1CCC(C(=O)NCc2nc(-c3ccc(F)cc3)cs2)CC1`: the INHIBITION is 55.2%.

On to `CC(C)n1cc(CN2CCCN(C(=O)CN3CCCC3=O)CC2)cn1`, for which the INHIBITION is on record as 33.7%.

Take `COc1ccc(-c2ccccc2CCN)c(OC)c1OC`: the INHIBITION is listed as 50.8%.

Consider `CCc1ncc(C(=O)N2CCN(c3cnn(C)c(=O)c3)CC2)cn1`, for which the INHIBITION came to 45.8%.
